RGS12 GoLoco inh – RGS12 GoLoco-Gai1 interaction inhibition. Gai1:RGS12 GoLoco peptide FP, rhodamine, 10 min. Potency, µM (titrated, usually from 61.6 µM), inactives show at the top dose activity, negative = inhibition, most hits filed as inhibitors. P63096. 0.44% of 230,000 active; active means well fitted inhibition curve with a large enough effect, not every such curve was filed as active; inactive means no such curve, though single readings can be large or run the other way; further: potency means the concentration at half of the fitted maximal effect; on the % scale 0 is the no-effect control and ±100 the full control effect; nearly all actives have a fitted effect of over 30% in size
HPGD inh – inhibitors of human 15-hydroxyprostaglandin dehydrogenase (HPGD); purified HPGD, NADH fluorescence kinetic, PGE2 substrate; 4.3% of 150,000 active; AID 894; Potency, µM, for inactives: at the top dose activity change, negative = inhibition, most hits filed as inhibitors; P15428; active means well fitted inhibition curve with a large enough effect, not every such curve was filed as active; inconclusive means small, poorly fitted or top-dose-only effect, or another doubt; inactive means no such curve, though single readings can be large or run the other way; further: potency means the concentration at half of the fitted maximal effect; on the % scale 0 is the no-effect control and ±100 the full control effect
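NADH formation kinetics: reaction with 30 uM PGE2 and 1 mM NAD+ (final), 20 nM enzyme, Tris-HCl pH 8 with Tween 20, after 15 min compound preincubation at room temperature. Fluorescence change, last versus first of five reads.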
HTT ATP protect – cytoprotection in Huntington HTT-Q103 PC12 cell model; PC12 HTT-Q103 induced, cytoprotection, ATP luminescence, 40 h; 0.14% of 230,000 active; Potency, µM (top dose mostly 56.4 µM), without a hit: cytoprotection (ATP increase), actives largely listed as activators; further: potency means the concentration at half of the fitted maximal effect; % of control where 0% means no effect; nearly all actives have a fitted effect of over 45% in size
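Huntington model: PC12 line, ecdysone-inducible HTTQ103 exon1–GFP, tebufenozide 100 nM. Test articles in a dose series. Endpoint luminescence from cellular ATP.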
HttQ103 aggreg – mutant huntingtin aggregation inhibition; 1.1% of 220,000 active; AID 1688; Potency, µM (series often up to 46.1 µM), for inactives: at the top dose activity change, negative = inhibition, actives largely listed as inhibitors; PC12 HttQ103-GFP aggregates, Acumen cytometry, 40 h; further: potency means the concentration at half of the fitted maximal effect; on the % scale 0 is the no-effect control and ±100 the full control effect; nearly all actives have a fitted effect of over 60% in size
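Inducible Q103 Huntingtin exon 1–GFP PC12 line, 1500 cells/well in phenol red free DMEM with 5% equine and 5% calf serum. Tebufenozide 100 nM induced expression; compounds titrated; aggregates quantified by cytometry.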
PNC assembly inh – perinucleolar compartment assembly inhibition. activity change (PNC), negative = inhibition, % at 10 µM. PC3M PTB-GFP, PNC prevalence imaging, 16 h; active compounds read low. 3.1% of 140,000 active. AID 2417;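 active means readout at or below -70, meaning at least 70% loss of cells showing the perinucleolar compartment, a nuclear body marking cancer cells; inconclusive means readout between -30 and a set limit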;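 further: plate controls were DMSO wells for no effect and camptothecin positive control wells for full effect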
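Read-out is percentage of cells bearing a perinucleolar compartment, from automated 20x imaging of fixed, Hoechst-stained PC3M PTB-GFP cells. Cells were seeded 4 h, then exposed 16 h to compound (23 nl of library stock) in duplicate plates.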
ALDH1A1 inh – blocks purified human ALDH1A1 activity | P00352 | Purified ALDH1A1, NADH fluorescence, propionaldehyde substrate | Potency, µM (titrated, usually from 75.3 µM), for inactives: top-dose activity, negative = inhibition, actives largely listed as inhibitors | 7.3% of 220,000 active | AID 1030; active means well fitted inhibition curve with a large enough effect, not every such curve was filed as active; inconclusive means small, poorly fitted or top-dose-only effect, or another doubt; inactive means no such curve, though single readings can be large or run the other way;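 further: potency means the concentration at half of the fitted maximal effect; plate controls were no enzyme wells and a reference inhibitor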
Target sequence (P00352 whole entry, looked up): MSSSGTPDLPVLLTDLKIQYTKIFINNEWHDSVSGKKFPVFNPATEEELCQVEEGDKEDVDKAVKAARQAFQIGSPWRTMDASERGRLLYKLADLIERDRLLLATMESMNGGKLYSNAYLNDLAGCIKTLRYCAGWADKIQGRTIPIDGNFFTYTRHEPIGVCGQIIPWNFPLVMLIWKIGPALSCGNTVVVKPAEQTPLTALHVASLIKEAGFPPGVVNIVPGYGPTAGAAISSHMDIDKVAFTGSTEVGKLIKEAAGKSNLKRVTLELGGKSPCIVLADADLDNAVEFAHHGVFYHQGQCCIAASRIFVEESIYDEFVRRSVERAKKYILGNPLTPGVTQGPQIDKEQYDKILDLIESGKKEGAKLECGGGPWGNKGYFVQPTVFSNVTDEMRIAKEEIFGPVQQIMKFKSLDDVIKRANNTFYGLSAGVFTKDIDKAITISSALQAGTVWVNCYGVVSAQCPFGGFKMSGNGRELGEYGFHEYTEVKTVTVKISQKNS
Starred values were filed as active, the others as inactive; ? = inconclusive; nt = no result given; [ ] = remark or other dose. An excerpt weighted towards active compounds, which were near 11% of everything screened. Unless noted, the call rests on the fitted dose curve; in most records, active means well fitted curve in the direction sought with a large enough effect; inconclusive means small, poorly fitted or top-dose-only effect, or another doubt; inactive means no such curve, though single readings can be large; an effect the other way counts as inactive or inconclusive.

SMILES	RGS12 GoLoco inh	HPGD inh	HTT ATP protect	HttQ103 aggreg	PNC assembly inh	ALDH1A1 inh
COC(=O)N/N=C/c1cn(Cc2ccccc2F)c2ccccc12	-5%	nt	3%[10 µM]	-15%[9.22 µM]	nt	nt
CC1(C)Cc2ccccc2-c2nnc(SCc3ccccc3)n21	3%	-7%	40%[10 µM]	?	-7	9%
OCC1OC([S-])[C@H](O)C(O)C1O.[Au+] (some centres not stated)	-9%	-25%	2%	17%	nt	?
COc1ccc(N(CCCN2C(=O)c3cccc4cccc(c34)C2=O)C(=O)c2cccc(OC)c2)cc1	-8%	-11%	-35%[10 µM]	-12%	?	8.9µM*
CCOCC(=O)Nc1ccc(Br)c(C)c1	6%	nt	-16%[1.9 µM]	18%[9.22 µM]	nt	14µM*
CCOC(=O)N/N=C1/C[C@@H](O)[C@@H](O)[C@@H]2[C@@H]3C(=O)N(c4cccc(Oc5ccccc5)c4)C(=O)[C@H]3CC[C@@H]12	nt	nt	-66%[10 µM]	nt	nt	22%[13.5 µM]
C=C(C)[C@@H]1CC[C@]2(C(=O)O)CC[C@]3(C)[C@H](CCC4[C@@]5(C)CC[C@H](O)C(C)(C)[C@@H]5CC[C@]43C)[C@@H]12 (some centres not stated)	3%	nt	-24%	nt	nt	-12%
Cc1ccc(-c2ccc(/C=N/n3cnnc3)o2)cc1	8%	nt	2%[10 µM]	17%[9.22 µM]	nt	?
O=C(O)c1cn(Cc2cccnc2)c(=O)c2ccccc12	-1%	nt	-28%	9%	nt	-15%
CC(=O)Nc1ccc(NC(=O)C2CCN(C(=O)c3cccs3)CC2)cc1	5%	nt	17%[10 µM]	14%[9.22 µM]	nt	13µM*
Cc1ccc(NC2=CC(=O)C(=O)c3ccccc32)cc1	-8%	20µM*	-74%[10 µM]	10µM*	11	?
NC(N)=NC[C@@H]1CCCCCCN1	2%[14.2 µM]	-10%	-11%[10 µM]	nt	nt	13%[13.5 µM]
Cc1ccc2nc(SCC(=O)Nc3ccccc3N3CCOCC3)c(C#N)cc2c1	9%	-17%	-7%[1.9 µM]	-8%	-111*	-1%
CCC1CSC(Nc2ccc(C(=O)/C=C/c3ccc(OC)c(OC)c3)cc2)=N1 (configuration not stated)	94%	18µM*	27%[10 µM]	?	52	?
Cc1ccc(-c2cc(C(=O)OCC(=O)Nc3cc(C)on3)c3ccccc3n2)c(C)c1	-2%	-6%	-23%[10 µM]	?	-82*	0%
COc1cc2c(cc1OC)C(Nn1cnnc1)=NC1(CCCC1)C2	0%	nt	16%[10 µM]	2%[9.22 µM]	nt	nt
O=C(OCn1ncc(Cl)c(Cl)c1=O)c1ccccc1Cl	-6%	-28%	3%	?	56	2µM*
C=CCNC(=S)NNC(=O)c1ccc(OCCCC)cc1	2%	-8%	11%[10 µM]	-9%	-122*	0%
CC(=O)NCCNc1cc(-c2ccccc2C)ncn1	9%	nt	-7%	nt	nt	10%
COCCn1c(=S)[nH]c2cc(C(=O)NC(C)C)ccc2c1=O	0%	-12%	-45%	-6%	28	0.18µM*
O=C(COC(=O)c1ccc2c(=O)n3c(nc2c1)CCC3)NC1CCS(=O)(=O)C1 (configuration not stated)	-4%	nt	-24%	0.0063µM*	nt	-3%
COc1cc(C(=O)NCc2ccccc2)ccc1OC(F)F	nt	nt	8%[10 µM]	-20%	-30	-16%
COc1cc(Br)cc2cc(C(=O)N3CCCCC3C)c(=O)oc12 (configuration not stated)	2%	13µM*	4%	-21%	1	?
CCOc1ccccc1-n1c(SCC(N)=O)nnc1-c1cccnc1	8%	-13%	-56%[10 µM]	?	-23	5%
COc1ccc(C(=O)N2CCC3(CCN(C(=O)Nc4cccc(F)c4)CC3)CC2)cc1	7%	-6%	-2%	nt	nt	?
O=C(N/N=C/C=C/c1ccco1)c1ccncc1	1%	nt	30%[10 µM]	-1%[9.22 µM]	nt	nt
COc1ccccc1/C=N/NC(=O)c1cccc(NC(=O)c2ccccc2Cl)c1	8%	nt	-31%	18%	nt	20µM*

High-throughput results from PubChem BioAssay.
